Measured values reported in paper PMC7862700, “An all-to-all approach to the identification of sequence-specific readers for epigenetic DNA modifications on cytosine”.

Columns and labels:
Test in all cases: DAPPL (digital affinity profiling via proximity ligation, sequencing); 10 mM Tris-HCl pH 7.5, 50 mM NaCl, 1 mM DTT, 4% glycerol, room temperature, 30 min; GST-TFs on glutathione beads, 16-mer random dsDNA library, 0.1% formaldehyde crosslink after washing; high values mean tight binding
Conditions in all cases: protein: recombinant; tags: N-terminal GST; dsDNA, one strand shown
FLI1 = molecular target: T1, FLI1 (Homo sapiens, UniProt Q01543 1-452)
T1 sequence: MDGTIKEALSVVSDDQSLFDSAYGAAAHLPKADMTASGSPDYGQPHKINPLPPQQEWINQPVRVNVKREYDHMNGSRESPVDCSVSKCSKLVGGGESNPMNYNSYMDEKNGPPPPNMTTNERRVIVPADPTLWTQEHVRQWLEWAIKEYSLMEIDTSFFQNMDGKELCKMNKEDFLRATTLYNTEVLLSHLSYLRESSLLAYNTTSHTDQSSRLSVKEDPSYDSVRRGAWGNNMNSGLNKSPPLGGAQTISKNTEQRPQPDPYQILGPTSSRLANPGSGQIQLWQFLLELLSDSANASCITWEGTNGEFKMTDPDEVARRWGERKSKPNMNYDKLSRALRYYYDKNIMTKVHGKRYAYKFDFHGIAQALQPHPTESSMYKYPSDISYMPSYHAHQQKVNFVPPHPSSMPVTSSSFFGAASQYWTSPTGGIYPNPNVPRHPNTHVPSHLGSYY
Method in brief: (§1)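 Sequencing on an Illumina NextSeq500 followed washing, crosslinking with 0.1% formaldehyde, proximity ligation (BsaI/T4 ligase, 1 h, 37 °C) and PCR amplification of pools that had been incubated for 30 min at room temperature with 200 nmole of a random double-stranded 16-mer DNA library in Tris/NaCl/DTT/glycerol buffer. Each pool held DNA-barcoded human transcription factors, expressed in yeast as GST fusions and captured on glutathione beads, plus a tag-only sample. Binding signal is a hexamer's read frequency for a factor divided by its frequency in the tag-only sample.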

ELK1 = molecular target: T2, ELK1 (Homo sapiens, UniProt P19419 1-428)
T2 sequence: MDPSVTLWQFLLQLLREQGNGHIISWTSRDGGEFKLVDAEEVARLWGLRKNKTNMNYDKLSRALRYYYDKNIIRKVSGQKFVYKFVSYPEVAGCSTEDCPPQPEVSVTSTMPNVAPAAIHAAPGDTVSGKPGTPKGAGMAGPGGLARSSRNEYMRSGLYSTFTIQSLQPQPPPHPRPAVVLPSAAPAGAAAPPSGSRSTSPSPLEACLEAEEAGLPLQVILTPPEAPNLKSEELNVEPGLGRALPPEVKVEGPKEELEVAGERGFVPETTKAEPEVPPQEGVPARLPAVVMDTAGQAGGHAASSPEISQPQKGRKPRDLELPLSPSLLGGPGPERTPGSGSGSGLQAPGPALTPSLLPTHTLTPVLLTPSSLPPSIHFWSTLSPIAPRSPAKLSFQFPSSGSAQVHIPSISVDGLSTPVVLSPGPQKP
Method in brief: as §1

GABPA = molecular target: T3, GABPA (Homo sapiens, UniProt Q06546 1-454)
T3 sequence: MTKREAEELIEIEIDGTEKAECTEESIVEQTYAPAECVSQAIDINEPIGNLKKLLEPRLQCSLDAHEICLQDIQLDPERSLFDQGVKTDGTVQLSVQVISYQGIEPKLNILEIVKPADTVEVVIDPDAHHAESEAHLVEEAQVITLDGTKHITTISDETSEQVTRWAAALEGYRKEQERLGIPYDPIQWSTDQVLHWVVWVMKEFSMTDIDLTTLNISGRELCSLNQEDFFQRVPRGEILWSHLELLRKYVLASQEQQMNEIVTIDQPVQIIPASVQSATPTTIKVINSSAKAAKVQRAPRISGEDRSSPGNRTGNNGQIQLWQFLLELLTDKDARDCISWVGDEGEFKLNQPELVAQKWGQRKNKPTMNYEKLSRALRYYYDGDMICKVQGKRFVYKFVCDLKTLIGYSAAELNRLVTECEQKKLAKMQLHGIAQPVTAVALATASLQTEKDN
Method in brief: as §1

ERG = molecular target: T4, ERG (Homo sapiens, UniProt P11308 1-479)
T4 sequence: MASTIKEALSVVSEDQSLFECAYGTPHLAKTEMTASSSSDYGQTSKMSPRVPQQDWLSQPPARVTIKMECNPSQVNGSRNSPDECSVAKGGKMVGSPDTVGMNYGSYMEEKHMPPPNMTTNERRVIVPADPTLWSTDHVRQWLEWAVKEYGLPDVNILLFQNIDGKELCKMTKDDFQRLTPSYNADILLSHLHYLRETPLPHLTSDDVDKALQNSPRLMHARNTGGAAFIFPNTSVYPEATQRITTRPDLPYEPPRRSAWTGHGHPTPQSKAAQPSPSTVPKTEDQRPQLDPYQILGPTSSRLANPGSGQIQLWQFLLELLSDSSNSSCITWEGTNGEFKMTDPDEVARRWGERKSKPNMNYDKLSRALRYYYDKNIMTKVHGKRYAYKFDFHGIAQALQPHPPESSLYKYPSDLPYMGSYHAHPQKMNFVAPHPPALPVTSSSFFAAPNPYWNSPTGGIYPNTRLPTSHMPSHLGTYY
Method in brief: as §1

ELF1 = ELF1 (Homo sapiens, UniProt P32519 1-619)
Method in brief: as §1

EHF = molecular target: T5, EHF (Homo sapiens, UniProt Q9NZC4 1-300)
T5 sequence: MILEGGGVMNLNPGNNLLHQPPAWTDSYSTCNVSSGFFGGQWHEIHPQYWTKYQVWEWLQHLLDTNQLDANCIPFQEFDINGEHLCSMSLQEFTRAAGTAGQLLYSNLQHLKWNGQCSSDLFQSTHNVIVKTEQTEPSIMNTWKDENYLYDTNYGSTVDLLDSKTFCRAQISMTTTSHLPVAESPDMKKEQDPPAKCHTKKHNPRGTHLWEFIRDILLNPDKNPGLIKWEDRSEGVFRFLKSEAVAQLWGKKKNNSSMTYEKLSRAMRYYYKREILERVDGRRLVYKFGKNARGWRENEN
Method in brief: as §1

SPI1 = SPI1 (Homo sapiens, UniProt P17947 1-270)
Method in brief: as §1

SPIB = SPIB (Homo sapiens, UniProt Q01892 1-262)
Method in brief: as §1

ELK3 = molecular target: T6, ELK3 (Homo sapiens, UniProt P41970 1-407)
T6 sequence: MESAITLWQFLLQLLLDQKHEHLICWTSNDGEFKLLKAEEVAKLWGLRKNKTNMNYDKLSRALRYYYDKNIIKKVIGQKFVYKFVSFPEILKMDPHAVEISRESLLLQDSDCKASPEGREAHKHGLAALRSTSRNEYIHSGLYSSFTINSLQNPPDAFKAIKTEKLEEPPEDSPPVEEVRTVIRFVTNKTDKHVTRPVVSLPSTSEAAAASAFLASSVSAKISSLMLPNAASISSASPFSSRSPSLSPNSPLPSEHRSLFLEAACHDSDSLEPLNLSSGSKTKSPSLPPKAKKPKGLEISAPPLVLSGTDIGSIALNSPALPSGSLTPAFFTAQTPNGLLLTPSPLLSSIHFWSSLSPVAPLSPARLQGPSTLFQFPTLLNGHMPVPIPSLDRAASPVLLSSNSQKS
Method in brief: as §1

FEV = molecular target: T7, FEV (Homo sapiens, UniProt Q99581 1-238)
T7 sequence: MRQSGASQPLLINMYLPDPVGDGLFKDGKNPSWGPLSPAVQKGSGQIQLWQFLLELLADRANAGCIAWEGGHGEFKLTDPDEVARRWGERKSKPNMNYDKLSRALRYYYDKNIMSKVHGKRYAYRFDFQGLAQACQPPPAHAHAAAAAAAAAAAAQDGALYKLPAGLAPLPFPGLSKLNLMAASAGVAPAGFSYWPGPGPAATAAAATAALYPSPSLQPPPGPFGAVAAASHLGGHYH
Method in brief: as §1

ETV5 = ETV5 (Homo sapiens, UniProt P41161 1-510)
Method in brief: as §1

SPIC = molecular target: T8, SPIC (Homo sapiens, UniProt Q8N5J4 1-248)
T8 sequence: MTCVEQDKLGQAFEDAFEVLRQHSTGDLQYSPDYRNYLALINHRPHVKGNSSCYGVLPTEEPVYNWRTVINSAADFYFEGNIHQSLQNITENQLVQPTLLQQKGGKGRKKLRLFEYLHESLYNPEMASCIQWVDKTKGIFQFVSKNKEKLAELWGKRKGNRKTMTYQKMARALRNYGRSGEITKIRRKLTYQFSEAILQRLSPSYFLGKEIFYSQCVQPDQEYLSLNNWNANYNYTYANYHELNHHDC
Method in brief: as §1

ELF4 = ELF4 (Homo sapiens, UniProt Q99607 1-663)
Method in brief: as §1

ELK4 = molecular target: T9, ELK4 (Homo sapiens, UniProt P28324-2 1-405)
T9 sequence: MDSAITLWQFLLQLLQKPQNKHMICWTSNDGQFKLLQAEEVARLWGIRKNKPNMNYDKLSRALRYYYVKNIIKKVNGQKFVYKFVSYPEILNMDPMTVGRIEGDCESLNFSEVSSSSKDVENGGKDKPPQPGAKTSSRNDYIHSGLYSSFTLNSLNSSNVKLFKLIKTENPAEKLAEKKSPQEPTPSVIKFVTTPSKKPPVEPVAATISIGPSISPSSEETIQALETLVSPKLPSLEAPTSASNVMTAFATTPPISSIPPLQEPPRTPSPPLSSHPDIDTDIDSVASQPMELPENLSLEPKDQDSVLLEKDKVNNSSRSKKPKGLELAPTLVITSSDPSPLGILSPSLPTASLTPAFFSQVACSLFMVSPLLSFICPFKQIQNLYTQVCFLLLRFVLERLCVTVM
Method in brief: as §1

ETV2 = molecular target: T10, ETV2 (Homo sapiens, UniProt O00321 1-342)
T10 sequence: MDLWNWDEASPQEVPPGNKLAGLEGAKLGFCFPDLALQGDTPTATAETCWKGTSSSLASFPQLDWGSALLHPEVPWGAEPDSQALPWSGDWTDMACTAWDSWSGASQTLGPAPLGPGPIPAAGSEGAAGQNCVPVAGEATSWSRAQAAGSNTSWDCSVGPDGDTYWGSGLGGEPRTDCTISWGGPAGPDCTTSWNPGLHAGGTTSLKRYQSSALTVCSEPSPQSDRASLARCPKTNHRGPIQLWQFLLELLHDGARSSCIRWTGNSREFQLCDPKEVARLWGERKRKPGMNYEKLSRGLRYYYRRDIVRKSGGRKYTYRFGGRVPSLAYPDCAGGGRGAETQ
Method in brief: as §1

ELF3 = molecular target: T11, ELF3 (Homo sapiens, UniProt P78545 1-371)
T11 sequence: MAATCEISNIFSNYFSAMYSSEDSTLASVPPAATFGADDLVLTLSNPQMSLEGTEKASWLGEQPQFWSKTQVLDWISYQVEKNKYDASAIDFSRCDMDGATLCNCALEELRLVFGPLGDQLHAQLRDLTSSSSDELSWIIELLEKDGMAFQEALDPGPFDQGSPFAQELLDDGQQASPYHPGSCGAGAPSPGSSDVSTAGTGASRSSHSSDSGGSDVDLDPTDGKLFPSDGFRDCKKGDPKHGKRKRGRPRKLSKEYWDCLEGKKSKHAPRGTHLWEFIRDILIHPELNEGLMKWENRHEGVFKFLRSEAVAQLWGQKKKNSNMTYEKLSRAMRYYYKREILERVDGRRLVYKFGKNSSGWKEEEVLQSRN
Method in brief: as §1

ETV1 = ETV1 (Homo sapiens, UniProt P50549 1-477)
Method in brief: as §1

Chain of ELF4 (Q99607 whole entry): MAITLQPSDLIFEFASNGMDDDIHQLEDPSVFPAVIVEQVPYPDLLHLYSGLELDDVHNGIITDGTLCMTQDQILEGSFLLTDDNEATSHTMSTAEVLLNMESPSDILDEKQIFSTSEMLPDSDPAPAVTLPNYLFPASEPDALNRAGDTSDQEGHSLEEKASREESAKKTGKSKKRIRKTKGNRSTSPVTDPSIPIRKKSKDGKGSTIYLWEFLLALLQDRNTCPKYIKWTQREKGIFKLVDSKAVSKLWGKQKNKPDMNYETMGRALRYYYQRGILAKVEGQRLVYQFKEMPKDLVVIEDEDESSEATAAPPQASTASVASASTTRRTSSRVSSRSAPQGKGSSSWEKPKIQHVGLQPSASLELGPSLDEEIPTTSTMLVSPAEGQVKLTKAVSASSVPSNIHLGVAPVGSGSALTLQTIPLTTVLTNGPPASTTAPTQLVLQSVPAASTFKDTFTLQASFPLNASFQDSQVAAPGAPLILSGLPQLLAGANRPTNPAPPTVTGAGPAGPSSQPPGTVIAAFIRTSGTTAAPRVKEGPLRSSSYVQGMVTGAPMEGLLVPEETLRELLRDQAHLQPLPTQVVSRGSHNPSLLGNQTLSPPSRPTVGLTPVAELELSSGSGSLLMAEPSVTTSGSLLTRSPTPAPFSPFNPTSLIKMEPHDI
Chain of SPIB (Q01892 whole entry): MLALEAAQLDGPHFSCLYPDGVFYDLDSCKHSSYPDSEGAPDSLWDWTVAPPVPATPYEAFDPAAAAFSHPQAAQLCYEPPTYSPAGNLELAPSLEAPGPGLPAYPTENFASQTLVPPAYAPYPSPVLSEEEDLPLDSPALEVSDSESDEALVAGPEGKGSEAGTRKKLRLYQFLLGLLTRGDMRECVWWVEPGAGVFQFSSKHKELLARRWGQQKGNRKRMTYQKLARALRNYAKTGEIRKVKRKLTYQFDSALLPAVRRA
Chain of ETV5 (P41161 whole entry): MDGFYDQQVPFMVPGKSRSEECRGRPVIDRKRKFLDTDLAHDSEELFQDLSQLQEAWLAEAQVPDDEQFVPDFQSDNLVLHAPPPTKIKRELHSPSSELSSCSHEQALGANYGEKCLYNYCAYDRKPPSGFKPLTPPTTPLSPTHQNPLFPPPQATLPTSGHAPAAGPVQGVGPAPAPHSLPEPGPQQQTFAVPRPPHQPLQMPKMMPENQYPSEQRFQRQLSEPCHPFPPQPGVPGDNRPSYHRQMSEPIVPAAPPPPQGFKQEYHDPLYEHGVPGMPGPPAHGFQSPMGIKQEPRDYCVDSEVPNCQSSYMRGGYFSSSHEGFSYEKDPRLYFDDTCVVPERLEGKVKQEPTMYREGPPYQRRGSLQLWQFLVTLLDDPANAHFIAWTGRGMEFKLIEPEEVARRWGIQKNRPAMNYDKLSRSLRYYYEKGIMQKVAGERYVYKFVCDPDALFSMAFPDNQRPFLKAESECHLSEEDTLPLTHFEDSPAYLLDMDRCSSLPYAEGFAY
Chain of ETV1 (P50549 whole entry): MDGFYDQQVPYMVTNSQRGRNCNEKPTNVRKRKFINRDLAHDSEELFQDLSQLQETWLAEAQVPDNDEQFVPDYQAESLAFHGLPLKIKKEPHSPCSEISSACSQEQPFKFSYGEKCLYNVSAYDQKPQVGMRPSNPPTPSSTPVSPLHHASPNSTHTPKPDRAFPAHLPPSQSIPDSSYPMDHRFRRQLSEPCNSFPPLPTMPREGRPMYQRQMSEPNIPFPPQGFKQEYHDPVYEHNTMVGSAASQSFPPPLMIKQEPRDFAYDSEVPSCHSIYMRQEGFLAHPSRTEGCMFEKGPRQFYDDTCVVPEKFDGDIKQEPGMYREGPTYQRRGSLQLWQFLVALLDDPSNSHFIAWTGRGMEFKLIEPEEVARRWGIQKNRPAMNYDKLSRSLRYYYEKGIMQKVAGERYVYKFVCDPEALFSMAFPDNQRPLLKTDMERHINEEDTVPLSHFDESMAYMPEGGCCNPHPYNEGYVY
Chain of ELF1 (P32519 whole entry): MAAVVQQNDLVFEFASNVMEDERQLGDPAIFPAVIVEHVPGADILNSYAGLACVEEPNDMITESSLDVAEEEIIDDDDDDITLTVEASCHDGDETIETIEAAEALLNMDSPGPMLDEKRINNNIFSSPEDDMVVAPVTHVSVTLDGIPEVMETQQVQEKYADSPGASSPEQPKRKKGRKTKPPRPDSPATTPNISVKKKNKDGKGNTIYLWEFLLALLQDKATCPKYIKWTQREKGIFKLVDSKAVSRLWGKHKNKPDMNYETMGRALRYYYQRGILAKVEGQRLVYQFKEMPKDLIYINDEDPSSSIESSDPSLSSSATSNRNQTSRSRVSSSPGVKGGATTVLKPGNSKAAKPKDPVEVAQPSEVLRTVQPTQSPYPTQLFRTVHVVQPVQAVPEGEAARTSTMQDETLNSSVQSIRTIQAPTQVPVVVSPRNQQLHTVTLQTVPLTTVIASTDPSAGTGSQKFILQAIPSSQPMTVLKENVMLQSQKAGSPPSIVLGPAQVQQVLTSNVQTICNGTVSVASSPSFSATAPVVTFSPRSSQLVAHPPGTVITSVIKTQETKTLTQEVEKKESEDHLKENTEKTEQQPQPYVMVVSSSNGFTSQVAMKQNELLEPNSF

Sequence | binding signal (FLI1) | binding signal (ELK1) | binding signal (GABPA) | binding signal (ERG) | binding signal (ELF1) | binding signal (EHF) | binding signal (SPI1) | binding signal (SPIB) | binding signal (ELK3) | binding signal (FEV) | binding signal (ETV5) | binding signal (SPIC) | binding signal (ELF4) | binding signal (ELK4) | binding signal (ETV2) | binding signal (ELF3) | binding signal (ETV1)
CCGGAC | 1.47 fold enrichment (6-mer frequency, TF over GST control) | 1.48 fold enrichment (6-mer frequency, TF over GST control) | 1.41 fold enrichment (6-mer frequency, TF over GST control) | 1.74 fold enrichment (6-mer frequency, TF over GST control) | 1.44 fold enrichment (6-mer frequency, TF over GST control) | 1.56 fold enrichment (6-mer frequency, TF over GST control) | 1.41 fold enrichment (6-mer frequency, TF over GST control) | 1.57 fold enrichment (6-mer frequency, TF over GST control) | 1.38 fold enrichment (6-mer frequency, TF over GST control) | 2.05 fold enrichment (6-mer frequency, TF over GST control) | 1.57 fold enrichment (6-mer frequency, TF over GST control) | 1.22 fold enrichment (6-mer frequency, TF over GST control) | 1.44 fold enrichment (6-mer frequency, TF over GST control) | 1.15 fold enrichment (6-mer frequency, TF over GST control) | 1.39 fold enrichment (6-mer frequency, TF over GST control) | 1.45 fold enrichment (6-mer frequency, TF over GST control) | 1.53 fold enrichment (6-mer frequency, TF over GST control)
AACAGG | 1.2 fold enrichment (6-mer frequency, TF over GST control) | 1.16 fold enrichment (6-mer frequency, TF over GST control) | 1.13 fold enrichment (6-mer frequency, TF over GST control) | 1.23 fold enrichment (6-mer frequency, TF over GST control) | 1.08 fold enrichment (6-mer frequency, TF over GST control) | 1.18 fold enrichment (6-mer frequency, TF over GST control) | 1.43 fold enrichment (6-mer frequency, TF over GST control) | 1.16 fold enrichment (6-mer frequency, TF over GST control) | 1.11 fold enrichment (6-mer frequency, TF over GST control) | 1.16 fold enrichment (6-mer frequency, TF over GST control) | 1.27 fold enrichment (6-mer frequency, TF over GST control) | 1.15 fold enrichment (6-mer frequency, TF over GST control) | 1.08 fold enrichment (6-mer frequency, TF over GST control) | 1.09 fold enrichment (6-mer frequency, TF over GST control) | 1.03 fold enrichment (6-mer frequency, TF over GST control) | 1.15 fold enrichment (6-mer frequency, TF over GST control) | 1.18 fold enrichment (6-mer frequency, TF over GST control)
CTGCAC | 1.2 fold enrichment (6-mer frequency, TF over GST control) | 1.29 fold enrichment (6-mer frequency, TF over GST control) | 1.12 fold enrichment (6-mer frequency, TF over GST control) | 1.13 fold enrichment (6-mer frequency, TF over GST control) | 1.21 fold enrichment (6-mer frequency, TF over GST control) | 1.3 fold enrichment (6-mer frequency, TF over GST control) | 1.19 fold enrichment (6-mer frequency, TF over GST control) | 1.15 fold enrichment (6-mer frequency, TF over GST control) | 1.12 fold enrichment (6-mer frequency, TF over GST control) | 1.22 fold enrichment (6-mer frequency, TF over GST control) | 1.17 fold enrichment (6-mer frequency, TF over GST control) | 1.32 fold enrichment (6-mer frequency, TF over GST control) | 1.2 fold enrichment (6-mer frequency, TF over GST control) | 1.29 fold enrichment (6-mer frequency, TF over GST control) | 1.24 fold enrichment (6-mer frequency, TF over GST control) | 1.31 fold enrichment (6-mer frequency, TF over GST control) | 1.13 fold enrichment (6-mer frequency, TF over GST control)
